# Measured values from PubChem BioAssay.
# Potency and affinity values are given separately. Active and inactive are the calls of the source. Entries that show only a call come without a potency. The limit is not given here; nearly all actives have IC50 up to about 0.91 µM.
# Biological target: Calcium-dependent protein kinase 4 (Plasmodium falciparum (isolate 3D7)) (UniProt Q8IBS5)
# Assay: PfCDPK4 kinase inhibitors, biochemical, TCAMS library (AID 1159588)
# Settings: recombinant PfCDPK4, Kinase-Glo ATP depletion luminescence
# Chain of Calcium-dependent protein kinase 4 (Plasmodium falciparum (isolate 3D7)) (Q8IBS5 whole entry, looked up): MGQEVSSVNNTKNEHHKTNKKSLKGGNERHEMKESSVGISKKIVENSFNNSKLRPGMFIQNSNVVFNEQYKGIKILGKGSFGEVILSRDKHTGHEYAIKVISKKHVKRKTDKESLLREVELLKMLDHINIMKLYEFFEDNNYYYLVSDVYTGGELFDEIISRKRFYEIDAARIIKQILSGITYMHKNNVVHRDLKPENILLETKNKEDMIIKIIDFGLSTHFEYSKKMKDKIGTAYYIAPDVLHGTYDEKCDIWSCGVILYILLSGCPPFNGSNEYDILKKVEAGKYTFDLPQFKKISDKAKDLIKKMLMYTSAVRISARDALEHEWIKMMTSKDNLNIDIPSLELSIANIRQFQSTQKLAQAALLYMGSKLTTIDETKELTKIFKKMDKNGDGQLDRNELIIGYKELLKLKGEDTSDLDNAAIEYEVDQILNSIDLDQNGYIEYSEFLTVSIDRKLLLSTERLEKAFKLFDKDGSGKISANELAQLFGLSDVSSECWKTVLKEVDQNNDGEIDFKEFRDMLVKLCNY
row,SMILES,outcome
1,Cc1cccc2[nH]c(-c3cccc(-c4cccc(NC(=O)Cc5ccc[n+]([O-])c5)c4)c3)nc12,inactive
2,c1cc2nc(CCCCc3nc4ccc(C5=N[C@@H]6CCCC[C@@H]6N5)cc4[nH]3)[nH]c2cc1C1=N[C@@H]2CCCC[C@@H]2N1,inactive
3,C=CC[C@@H](C[C@H](O)[C@H](Cc1ccccc1)NC(=O)c1ccc(-c2cccnn2)cc1)C(=O)NC1CCCCC1,inactive
4,COc1ccc(Nc2nc(N/N=C/c3cc(Br)c(O)cc3O)nc(Nc3ccc([N+](=O)[O-])cc3)n2)cc1,inactive
5,COc1cc(/C=N/Nc2ccnc3cc(Cl)ccc23)ccc1O,inactive
6,CCn1c(/C=C/c2cc(Br)ccc2O)nc2ccccc2c1=O,inactive
7,c1cc2nc(CCCCCc3nc4ccc(C5=N[C@H]6CCCC[C@H]6N5)cc4[nH]3)[nH]c2cc1C1=N[C@H]2CCCC[C@H]2N1,inactive
8,C=CC[C@@H](C[C@H](O)[C@H](Cc1ccccc1)NC(=O)c1ccc(-n2cccn2)cc1)C(=O)NC1CCCCC1,inactive
9,C/C(=N\NC(N)=O)C1=C(O)C(c2ccccc2)N(C2CCCCC2)C1=O (configuration not stated),inactive
10,O/N=C1\CCc2cc(-c3nc(-c4ccc(OCCN5CCCCC5)cc4)[nH]c3-c3ccncc3)ccc21,inactive
11,O/N=C1\CCc2cc(-c3cc(-c4ccc(OC5CCNCC5)cc4)oc3-c3ccncc3)ccc21,inactive
12,Nc1ccc(-c2nc3cc(C4=N[C@@H]5CCCC[C@@H]5N4)ccc3o2)cc1[N+](=O)[O-],inactive
13,Nc1cc(/C=C/c2ccc(O)cc2)nc2ccccc12,inactive
14,O=[N+]([O-])c1ccc(-c2nc3ccc(C4=N[C@@H]5CCCC[C@@H]5N4)cc3[nH]2)cc1,inactive
15,CC(C)C[C@H](C(=O)N[C@H](C(=O)Nc1nccs1)C(C)(C)C)[C@H](CCC(F)(F)F)N(O)C=O,inactive
16,Cc1cc(C)c2c(c1)/C(=N/O)CCN2,inactive
17,CN(C)C[C@H](O)[C@H](c1ccccc1)c1ccc(Cl)cc1,inactive
18,CC1CCC(C[C@H](C(=O)N[C@@H](CCC(=O)N2CCCCC2)C(=O)Nc2nccs2)[C@H](C(C)C)N(O)C=O)CC1 (some centres not stated),inactive
19,CCC[C@@H]([C@H](CC(C)C)C(=O)N[C@@H](CCCN=C(N)NS(C)(=O)=O)C(=O)Nc1nccs1)N(O)C=O,inactive

row,SMILES,outcome
1,C[C@@H]([C@H](CCCc1ccc(Cl)cc1)C(=O)N[C@H](C(=O)Nc1cccnc1)C(C)(C)C)N(O)C=O,inactive
2,COc1cc(/C=C(\C2=NC(=O)CS2)c2nc3cccnc3n2C)ccc1O,inactive
3,O=C(Cc1ccc[n+]([O-])c1)Nc1cccc(-c2cccc(-c3nc4ccc(F)cc4[nH]3)c2)c1,inactive
4,CC[C@H](C)[C@H](NC(=O)[C@@H](CC1CCCCC1)[C@H](CC)N(O)C=O)C(=O)Nc1ccccn1,inactive
5,Cc1cc(-c2cc(-c3ccc(OCCN(C)C)cc3)[nH]c2-c2ccc3c(c2)CC/C3=N\O)ccn1,inactive
6,O=C(N/C=N/c1cc([N+](=O)[O-])c(-c2cccnc2)n1-c1ccc(O)cc1)c1ccccc1,inactive
7,Oc1ccc2ccccc2c1/C=N/Nc1nc(Nc2ccccc2)nc(Nc2ccccc2)n1,inactive
8,Oc1ccc2ccccc2c1/C=N/Nc1nc(Nc2ccccc2)nc(N2CCOCC2)n1,inactive
9,O/N=C1\CCc2cc(-c3nc(-c4cccc(OCCNCc5ccc(F)cc5)c4)[nH]c3-c3ccncc3)ccc21,inactive
10,COc1ccc(C2=[N+]([O-])c3ccccc3C2=O)cc1,inactive
11,CCC[C@@H]([C@H](CC(C)C)C(=O)N[C@@H](CCCCNC(=O)OCc1ccccc1)C(=O)Nc1ncccn1)N(O)C=O,inactive
12,CCC[C@@H]([C@H](CC1CCCCC1)C(=O)N[C@H](C(=O)Nc1ccccn1)[C@H](C)CC)N(O)C=O,inactive
13,CO[C@H](C)[C@H](NC(=O)[C@@H](CC(C)C)[C@H](CCC(F)(F)F)N(O)C=O)C(=O)Nc1nccs1,inactive
14,CCCO[C@H](C(=O)OC)[C@H](CC1Cc2ccccc2C1)C(=O)NCCC1=CCCCC1,inactive
15,CC[C@@H]([C@H](CC(C)C)C(=O)N[C@@H](CCCCNC(=O)OCc1ccccc1)C(=O)Nc1ccccn1)N(O)C=O,inactive
16,Cc1cccc2[nH]c(-c3cccc(-c4ccc(NC(=O)Cc5ccc[n+]([O-])c5)cc4)c3)nc12,inactive
17,O=C(N/N=C/c1nc2ccccc2[nH]1)c1cccc([N+](=O)[O-])c1,inactive
18,COc1cc(-c2nc(-c3ccc4c(c3)CC/C4=N\O)c(-c3ccncc3)[nH]2)ccc1OCCN1CCCCC1,inactive
